Drawing on PubChem BioAssay (NCI), this text covers growth for 27 compounds.

Assay in all cases: NCI-60 one-dose screen, 48 h (100 = growth as untreated, 0 = no growth, -100 = all killed)
What all share (settings): 10 µM unless noted

Assay [1] concerns T-47D breast.
The subject of assay [2] is BT-549 breast.
Assay [3] concerns MDA-MB-435 melanoma.
In assay [4] the test system is SW-620 colon.
In assay [5] the test system is MCF7 breast.
For assay [6], the system named is HCT-116 colon.
In assay [7] the test system is HCC-2998 colon.
In assay [8] the test system is KM12 colon.

Structures are written as SMILES. About 83,000 compounds went through this panel and 20% of them were active in at least one assay; those are over-represented in the sample as a whole.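 48-hour exposure, single concentration, 96-well plates; percent growth endpoint where 0 means no net growth. Active: below 10.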 A number with no mark means an inactive call. Activity calls are given as the source filed them.

`NC(=S)Nc1ccc2c(c1)Cc1ccccc1-2`: the growth in assay [1] is 81.9%; in assay [2], 79.4%; in assay [3], 110%; in assay [4], 94.7%; in assay [5] it was 70.1%; in assay [6], 94.8%. Further, the growth was 97.6% in assay [7] and 95.1% in assay [8].
Take `CCN(CC)CCNC(Cc1ccccc1)c1ccc(OCc2ccccc2)cc1` (stereo not drawn): the growth in assay [1] was 68.5%; in assay [2], 76.8%; in assay [3] it was 26.7%; in assay [4], 77.2%; in assay [5], 78.2%; in assay [6], 49.9%. For the same compound, the results for the growth in assay [7] and in assay [8] were 45.4% and 80.7%, respectively.
Consider `Cc1ccc2c(c1)sc(-c1ccc(N(C)C)cc1)[n+]2C`, for which the growth is 1.38% (active) in assay [1]; 11.9% in assay [2]; 9.68% (active) in assay [3]; 12.3% in assay [4]; 3.8% (active) in assay [5]; -8.72% (active) in assay [6]. In addition, the growth is 2.49% (active) in assay [7] and 5.09% (active) in assay [8].
Turning to `O=C(Nc1cccc(C(F)(F)F)c1)Oc1ccc(Cl)c2cccnc12`, the growth in assay [1] was 22%; in assay [2], 37.5%; in assay [3], 28%; in assay [4], 12.8%; in assay [5], 61.1%; in assay [6] it was 0.974% (active). The values for the growth in assay [7] and in assay [8] were 92.7% and 25.4%, respectively.
Take `OCCOSCCO`: the growth is 110% in assay [1]; 110% in assay [2]; 109% in assay [3]; 105% in assay [4]; 97.7% in assay [5]; 102% in assay [6]. The growth is 111% in assay [7] and 112% in assay [8].
`Cc1nc(Sc2nc3ccc([N+](=O)[O-])cc3s2)sc1C`: the growth in assay [1] is 27%; in assay [2] it was -10.4% (active); in assay [3], 29.6%; in assay [4], 11.5%; in assay [5] it was 1.58% (active); in assay [6] it was 2.1% (active). Also, the growth in assay [7] is 71.3%; in assay [8], 36.6%.
Regarding `CCCCC(C=O)(C=C=C(C)C)CC` (stereo not drawn), the growth in assay [1] was 111%; in assay [2] it was 103%; in assay [3], 99.1%; in assay [4], 106%; in assay [5] it was 90.9%; in assay [6] it was 106%. Further, the growth in assay [7] and in assay [8] was 109% each time.
Consider `C=C(C(N)=O)C(N)C(=O)O` (stereo not drawn), for which the growth was 106% in assay [1]; 108% in assay [2]; 123% in assay [3]; 109% in assay [4]; 102% in assay [5]; 92.4% in assay [6]. Moreover, the growth in assay [7] was 108%; in assay [8], 95.9%.
Turning to `CCOc1cc(F)c([N+](=O)[O-])cc1[N+](=O)[O-]`, the growth is 24.5% in assay [1]; 87.3% in assay [2]; 37.2% in assay [3]; 19.8% in assay [4]; 15.9% in assay [5]; 9.26% (active) in assay [6]. Further, the growth in assay [7] is 98.7%; in assay [8], -44.7% (active).
Turning to `CCOC(=O)C1=NN(c2ccccc2)C(=O)/C1=C\N1C(=O)/C(=C/c2cccc(O)c2)SC1=S`, the growth in assay [1] was 93%; in assay [2], 97%; in assay [3] it was 109%; in assay [4], 97.6%; in assay [5], 91.8%; in assay [6], 88.8%. Besides, the growth in assay [7] is 99.8%; in assay [8], 100%.
On to `CN(C)c1ccc(/C=C/c2nccc3ccccc23)cc1`, for which the growth in assay [1] is 40.2%; in assay [2] it was 84.1%; in assay [3] it was 55.7%; in assay [4], 84.1%; in assay [5], 30.6%; in assay [6], 81.5%. Further, the growth is 82.9% in assay [7] and 73.3% in assay [8].
`C[n+]1ccccc1C[n+]1ccccc1`: the growth in assay [1] is 105%; in assay [2], 108%; in assay [3], 115%; in assay [4], 118%; in assay [5] it was 92.3%; in assay [6], 107%. For the same compound, the growth in assay [7] is 110%; in assay [8], 103%.
In the case of `CCOc1ccc2c(c1)/C(=C\C=C\C1CC(C)C3CC(OCC)CCC3N1CC)CC(C)N2CC` (stereo not drawn), the growth is 9.32% (active) in assay [1]; 0.574% (active) in assay [2]; -20.6% (active) in assay [3]; 17.1% in assay [4]; 3.06% (active) in assay [5]; 10.7% in assay [6]. For the same compound, the growth in assay [7] was 28.5%; in assay [8], 0.998% (active).
On to `Oc1ccc(Br)cc1Sc1cc(Br)ccc1O`, for which the growth in assay [1] is 17.7%; in assay [2] it was 43.8%; in assay [3] it was 56.7%; in assay [4], 64.1%; in assay [5], 59.2%; in assay [6], 34.3%. Further, the growth was 91.7% in assay [7] and 92.9% in assay [8].
Turning to `O=C(CCl)N1c2ccccc2Sc2c1ccc1ccccc21`, the growth in assay [1] is 84.3%; in assay [2], 36.9%; in assay [3], 80.2%; in assay [4], 11.1%; in assay [5], 66.8%; in assay [6], 16.4%. For the same compound, the results for the growth in assay [7] and in assay [8] were 98.5% and 87.2%, respectively.
For the compound `O=C1c2ccccc2Cc2cccc(Cl)c21`, the growth in assay [1] was 92.8%; in assay [2], 93.3%; in assay [3], 120%; in assay [4], 112%; in assay [5], 96.1%; in assay [6] it was 97.4%. The figures for the growth in assay [7] and in assay [8] were 81% and 106%, respectively.
Take `CCCCCCCCCCCCN1C(C)=CS/C1=C\C=C\c1scc(C)[n+]1CCCCCCCCCCCC`: the growth in assay [1] is 13.8%; in assay [2], 23.7%; in assay [3], 13.6%; in assay [4] it was 30.7%; in assay [5], 7.9% (active); in assay [6], 17.7%. Besides, the growth in assay [7] is 28.4%; in assay [8] it was 14.8%.
Consider `CCCCCCCCCCCCCCCC[N+]1(C)CCCC1c1cccnc1` (stereo not drawn), for which the growth in assay [1] was 45.2%; in assay [2] it was -6.27% (active); in assay [3], 63.9%; in assay [4] it was 53.2%; in assay [5], 41%; in assay [6], 35%. For the same compound, the growth in assay [7] is 19.8%; in assay [8] it was 41.7%.
On to `Nc1ccc(Oc2ccccc2)c(Cl)c1`, for which the growth is 86.6% in assay [1]; 97.6% in assay [2]; 93.6% in assay [3]; 107% in assay [4]; 95.6% in assay [5]; 79.3% in assay [6]. Moreover, the growth in assay [7] was 113%; in assay [8] it was 104%.
For `O=C(NOC(=O)c1ccccc1)c1ccccc1`, the growth in assay [1] was 101%; in assay [2], 107%; in assay [3], 96.4%; in assay [4] it was 93.8%; in assay [5], 107%; in assay [6] it was 95.7%. Further, the growth was 112% in assay [7] and 101% in assay [8].
On to `O=C(c1ccccc1)c1ccc(O)c2ncccc12`, for which the growth in assay [1] was 10.6%; in assay [2] it was 56.3%; in assay [3], 56.7%; in assay [4], 17.1%; in assay [5], 10.5%; in assay [6] it was 13.7%. Moreover, the growth was 35.8% in assay [7] and 27% in assay [8].
In the case of `CCC(C)C(N)C(=O)NC(CC(N)=O)C(=O)NC(CC(C)C)C(=O)NC(CCCCN)C(=O)NC(C)C(=O)NC(CC(C)C)C(=O)NC(C)C(=O)NC(C)C(=O)NC(CC(C)C)C(=O)NC(C)C(=O)NC(CCCCN)C(=O)NC(CCCCN)C(=O)NC(C(=O)NC(CC(C)C)C(N)=O)C(C)CC` (stereo not drawn), the growth in assay [1] was 93.9%; in assay [2], 134%; in assay [3], 77.7%; in assay [4], 103%; in assay [5] it was 97.4%; in assay [6], 82.5%. Besides, the growth in assay [8] is 90.2%.
In the case of `CC(CSc1n[nH]c(=S)s1)c1ccccc1` (stereo not drawn), the growth is 110% in assay [1]; 112% in assay [2]; 109% in assay [3]; 112% in assay [4]; 102% in assay [5]; 105% in assay [6]. Further, the growth in assay [8] was 113%.
Take `NCCCN(CCCN)CCCNCc1c2ccccc2c(CNCCCN(CCCN)CCCN)c2ccccc12`: the growth in assay [1] is 80.9%; in assay [2], 103%; in assay [3], 107%; in assay [4], 100%; in assay [5], 97.1%; in assay [6] it was 90.6%. Moreover, the growth in assay [7] was 97.6%; in assay [8], 97.2%.
Consider `Cc1ccccc1N=C(N)Nc1ccccc1C` (tested in a mixture with another compound), for which the growth in assay [1] is 76.6%; in assay [2], 96.1%; in assay [3], 89.5%; in assay [4], 74.9%; in assay [5], 94.2%; in assay [6], 83.4%. For the same compound, the growth in assay [7] is 97.8%; in assay [8] it was 64.6%.
For the compound `CN=C(N)N/N=C(\C)c1ccc2c(c1)Cc1ccccc1-2`, the growth was -65.4% (active) in assay [1]; -6.1% (active) in assay [2]; -73.1% (active) in assay [3]; -88.9% (active) in assay [4]; -99.3% (active) in assay [5]; -100% (active) in assay [6]. In addition, the growth is -98.5% (active) in assay [7] and -79% (active) in assay [8].
Regarding `Cc1cc(Br)c2nsnc2c1[N+](=O)[O-]`, the growth in assay [1] was 25.1%; in assay [2], 45%; in assay [3] it was 21.1%; in assay [4] it was 33.6%; in assay [5], 10.1%; in assay [6] it was 26.3%. Further, the growth in assay [8] was 9.82% (active).
